Holding throughout (assay): NCI-60 one-dose screen, 48 h (100 = growth as untreated, 0 = no growth, -100 = all killed)
What all share (conditions): 10 µM

Test [1] has as its system HT29 colon.
In test [2] the test system is SNB-75 CNS.
Test [3] has as its system SNB-19 CNS.
Test [4] deals with U251 CNS.
Test [5] relates to PC-3 prostate.
Test [6] deals with SK-MEL-5 melanoma.
In test [7] the test system is UACC-62 melanoma.
Test [8] concerns LOX IMVI melanoma.
For test [9], the system named is SK-MEL-28 melanoma.
The test system of test [10] is SK-MEL-2 melanoma.

This is part of a sample that, as a whole, favours compounds with a hit. Of some 83,000 tested, about 20% had one in any assay.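 For each line, cells grew in 96-well plates with the test compound present at a single concentration for 48 hours.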 A number with no mark means an inactive call. Activity calls are given as the source filed them. Rule for the calls: active = growth percent below 10; inactive = the rest.

Our source for the growth values is PubChem BioAssay (NCI).

On to `O=[N+]([O-])c1cccc(N=Cc2ccc3c(c2)OCO3)c1`, for which the growth in test [1] is 105%; in test [2], 96.7%; in test [3], 130%; in test [4], 97.1%; in test [5], 106%; in [6] it was 111%. The growth is 105% in [7], 91.4% in test [8], 117% in test [9] and 98.1% in test [10].

For `COc1ccc(-c2nn(-c3cccc(NC(=O)c4cccc(C(F)(F)F)c4)c3)cc2-c2ccncc2)cc1Cl`, the growth in [1] is 8.18% (active); in test [2] it was 6.59% (active); in [3] it was 79.6%; in test [4] it was -3.25% (active); in [5], 14%; in [6] it was 23.7%. The growth in test [7] was 38.2%; in test [8], 28.6%; in [9], 40.6%.

For the compound `CC(=O)c1nc2ccccc2n1CCNC(N)=O`, the growth is 35.9% in test [1]; 24% in test [2]; 91.7% in [3]; 69.8% in test [4]; 72% in test [5]; 82.7% in test [6]. For the same compound, the growth was 86.6% in test [7], 62.4% in [8], 89.6% in test [9] and 84% in test [10].

`CS(=O)(=O)Nc1cccc(-c2cc(-c3ccccc3Cl)c(C#N)c(N)n2)c1`: the growth in test [1] was 15.6%; in test [2], -26.4% (active); in test [3], 49%; in test [4], 24.7%; in test [5], 22.3%; in [6], 30.9%. The growth in [7] is 42.8%; in test [8], 43.7%; in test [9], 69.1%; in test [10], 38.5%.

Consider `N#Cc1ncc(-c2cc(F)c(F)c(F)c2)c(NC2CCCCCC2)n1`, for which the growth in test [1] was 97.6%; in test [2] it was 65.1%; in [3], 90.9%; in [4], 50.2%; in test [5], 77.1%; in test [6], 93%. The growth in test [7] is 84.8%; in [8], 84.9%; in [9], 94.1%; in [10] it was 96.2%.

Regarding `COc1ccc(CN2CCC(N3CCCC3=O)c3cc(Cl)ccc32)cc1` (stereo not drawn), the growth in [1] was 88.8%; in test [2], 103%; in [3] it was 99.5%; in test [4], 105%; in [5], 84.4%; in test [6] it was 103%. Besides, the growth in test [7] was 85.2%; in [8] it was 103%; in test [9], 116%.

`O=C1NC(=O)N(Cc2ccccc2)CC1Br` (stereo not drawn): the growth is 77.3% in test [1]; 91.4% in test [2]; 90.6% in test [3]; 59.6% in [4]; 73.1% in test [5]; 77.5% in [6]. The growth was 72.8% in test [7], 25.8% in test [8], 97.7% in test [9] and 70.4% in [10].

As to `Oc1[nH]c2ccc(Cl)cc2c1/C=c1/ccc2c(c1)N=C(c1cc(F)cc(F)c1)N=2`, the growth is 22.7% in test [1]; 11% in test [2]; 77% in [3]; 73.9% in test [4]; 62.6% in test [5]; 35.5% in test [6]. In addition, the growth in [7] is 44.8%; in test [8] it was 47.2%; in [9] it was 65.4%; in test [10], 54.8%.

For the compound `CCC(=O)N1C/C(=C/c2ccc(OC)cc2)C(=O)/C(=C/c2ccc(OC)cc2)C1`, the growth in [1] is -35.5% (active); in test [2] it was 52.9%; in [3], 68.2%; in [4], 4.41% (active); in test [5], 16.2%; in test [6], 15.7%. The growth in test [7] is 27.3%; in [8] it was -58.7% (active); in test [9] it was 19.2%; in test [10], 82.3%.

For `COc1ccc(-c2nn(-c3cccc(NC(=O)c4ccc(Cl)c(Cl)c4)c3)cc2-c2ccncc2)cc1Cl`, the growth in [1] is 78.2%; in test [2] it was 74.8%; in test [3], 87.1%; in [4] it was 64%; in test [5] it was 48.6%; in test [6], 78.8%. Besides, the growth in test [7] is 83.7%; in test [8], 91.2%; in [9], 75.3%.

As to `CCOC(=O)N1C/C(=C/c2ccc(OC)cc2)C(=O)/C(=C/c2ccc(OC)cc2)C1`, the growth was -58.4% (active) in test [1]; 48.8% in [2]; 78% in test [3]; 12% in [4]; 46.5% in test [5]; 21.6% in [6]. Further, the growth was 44.6% in test [7], -72.2% (active) in [8], 58.6% in [9] and 75.1% in test [10].

In the case of `C#Cc1ccc(-n2c(/C=C/c3cc(OC)cc(OC)c3)nc3ncccc3c2=O)cc1`, the growth in [1] is 100%; in [2], 55%; in [3], 98%; in [4] it was 72%; in [5] it was 68.5%; in test [6], 60.7%. Also, the growth is 85.8% in test [7], 76.2% in test [8], 96.7% in test [9] and 53.7% in [10].

As to `O=C1/C(=C/c2ccc([N+](=O)[O-])s2)Oc2ccccc21`, the growth was -15% (active) in test [1]; -7.58% (active) in test [2]; -0.508% (active) in test [3]; -76.5% (active) in test [4]; -23.2% (active) in test [5]; -64.8% (active) in [6]. Further, the growth is -80.4% (active) in test [7], -70.4% (active) in [8], -35.9% (active) in test [9] and -48.9% (active) in test [10].

Turning to `CN(CCc1ccccn1)c1ccccc1`, the growth in test [1] is 102%; in test [2], 92%; in [3], 102%; in test [4], 96.4%; in test [5], 101%; in test [6] it was 103%. For the same compound, the growth was 98% in test [7], 102% in test [8], 101% in test [9] and 101% in test [10].

Take `O=C(Nc1ccc(OS(=O)(=O)c2ccccc2)cc1)C12CC3CC(CC(C3)C1)C2`: the growth in test [1] was -19.9% (active); in test [2], 56.4%; in test [3], 71.8%; in test [4] it was 34.6%; in [5], 23.6%; in [6], 32%. For the same compound, the growth in [7] is 57%; in test [8], 40%; in test [9], 75%.

As to `CCCCCCCNc1nc(C=O)ncc1-c1ccc(C(F)(F)F)cc1`, the growth in test [1] was 86.8%; in test [2], 97%; in [3], 91.1%; in test [4], 86.1%; in test [5], 79.8%; in test [6], 97.6%. In addition, the growth in test [7] was 116%; in test [8] it was 90.7%; in test [9] it was 104%.

With `O=C(/C=C/c1cc2ccccc2[nH]c1=O)c1ccc2c(c1)OCO2`, the growth is 85.3% in test [1]; 86.7% in test [2]; 88.4% in [3]; 86.4% in test [4]; 77.5% in test [5]; 96% in test [6]. In addition, the growth in test [7] is 90.5%; in [8] it was 76.4%; in test [9], 98.6%.

As to `COc1ccc2c(c1)N(CCO)C1=C(C(=O)OC1)C2c1ccc(OC)c(OC)c1` (stereo not drawn), the growth in test [1] is 9.84% (active); in test [2], 16.2%; in test [3], 53.2%; in [4] it was 34.5%; in [5] it was 38%; in [6], 16.9%. The growth was 27.3% in [7], 38.2% in test [8] and 61.6% in test [9].

For `CC1CC(=O)OC(C)C1` (stereo not drawn), the growth in [1] was 112%; in test [2], 78.9%; in [3] it was 116%; in [4], 101%; in [5] it was 101%; in [6] it was 100%. Further, the growth is 114% in [7], 102% in [8], 102% in [9] and 90.1% in test [10].

With `O=C1OCC2=C1C(c1cccc(Cl)c1)c1cc3c(cc1N2CCO)OCO3` (stereo not drawn), the growth was 4.61% (active) in test [1]; 11.7% in test [2]; 37.8% in test [3]; 17.1% in test [4]; 25.2% in [5]; 19% in test [6]. Moreover, the values for the growth in test [7], in [8] and in test [9] were 22.2%, 42.8% and 51.3%, respectively.

As for `CCCCCCN1CCN(Cc2ccc(N(CC)CC)cc2)C(=O)C1=O`, the growth in [1] was 2.25% (active); in test [2] it was 14%; in [3], 74.4%; in test [4], 17.1%; in [5], 13.5%; in test [6] it was 21.4%. Further, the growth is 45% in [7], 45.2% in [8] and 49.9% in test [9].

Consider `COc1ccc(-c2nsc3c2NC(=O)CC3c2ccc(F)cc2)cc1` (stereo not drawn), for which the growth in [1] is 4.71% (active); in test [2] it was 63.5%; in test [3], 72.5%; in [4], 33.6%; in [5] it was 39.1%; in test [6], 20.5%. For the same compound, the growth in test [7] was 51.2%; in test [8], 44.4%; in [9] it was 57.5%; in test [10] it was -11.7% (active).

In the case of `FC(F)(F)c1ccc(-c2cnc(Cl)nc2N2CCC3(CC2)OCCO3)cc1`, the growth is 96.9% in [1]; 93.8% in [2]; 102% in [3]; 85.3% in test [4]; 87.2% in test [5]; 93.8% in test [6]. Moreover, the values for the growth in [7], in [8] and in [9] were 96.8%, 90.4% and 102%, respectively.

In the case of `Fc1cc(C(F)(F)F)ccc1-c1cncnc1NC1CCCCCC1`, the growth in test [1] was 110%; in test [2], 80.3%; in [3], 94.2%; in [4], 79.9%; in test [5], 87.1%; in [6], 92.2%. Besides, the growth was 78.9% in [7], 98.3% in test [8], 111% in test [9] and 98.8% in test [10].

On to `COc1ccc(Nc2ccnc(NCCNc3ccnc4cc(Cl)ccc34)n2)cc1`, for which the growth in test [1] is 9.08% (active); in test [2], 78.9%; in test [3], 67.4%; in test [4], 59.1%; in test [5], 30.1%; in [6] it was -50.8% (active). Moreover, the growth was 74.9% in [7], 8.82% (active) in test [8], -29% (active) in test [9] and 71.8% in test [10].

In the case of `O=C1OCC2=C1C(c1cccc(Cl)c1)c1cc3c(cc1N2CCO)OCCO3` (stereo not drawn), the growth in test [1] was 2.11% (active); in test [2], 29.2%; in test [3] it was 37.4%; in [4] it was 0.324% (active); in test [5] it was 21.3%; in test [6] it was -8.57% (active). Moreover, the growth in test [7] is 27.9%; in [8], 22.2%; in test [9] it was 57.7%.

Take `COc1cc(Nc2ccnc(NCCCNc3ccnc4cc(Cl)ccc34)n2)cc(OC)c1`: the growth in [1] was -31.9% (active); in [2] it was -58.6% (active); in [3] it was 2.03% (active); in test [4], -64.4% (active); in test [5] it was 26.1%; in test [6], -100% (active). Moreover, the growth in test [7] was -82.5% (active); in test [8] it was -82.5% (active); in [9] it was -100% (active); in test [10], -81.6% (active).

With `Nc1ccn(C2CC(O)C(CO)O2)c(=O)n1` (stereo not drawn), the growth is 110% in test [1]; 97.5% in test [2]; 99.7% in test [3]; 105% in [4]; 99.4% in test [5]; 105% in [6]. Moreover, the growth in [7] was 100%; in test [8], 104%; in test [9] it was 120%; in test [10], 87.8%.

For `Cc1ccc(CC#N)cc1C`, the growth in [1] was 110%; in [2] it was 101%; in [3] it was 94.6%; in test [4], 89.9%; in test [5], 164%; in test [6], 99.3%. The growth in test [7] is 103%; in test [8], 96.7%; in test [9], 137%.
